Measurements as given in PubChem BioAssay AID1508602 (The Scripps Research Institute Molecular Screening Center, 2020).
Out of some 650,000 compounds screened, about 6,800 (1%) were called active. Cut-off read from the data, not from the text of the source: active = activation above about 4.9%; inactive = the rest. This excerpt belongs to a sample that is enriched for actives.

What follows are molecules tested against G-protein coupled receptor 151 (Homo sapiens) (UniProt Q8TDV0) (assay: activators of human GPR151, primary screen, cell-based, PathHunter beta-arrestin, luminescence (AID 1508602;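 note: 0% = median of compound wells and 100% = cells with positive control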)). Details: PathHunter beta-arrestin GPR151 cells, at 11.2 µM, hits give high values.
Chain of G-protein coupled receptor 151 (Homo sapiens) (Q8TDV0 whole entry, looked up): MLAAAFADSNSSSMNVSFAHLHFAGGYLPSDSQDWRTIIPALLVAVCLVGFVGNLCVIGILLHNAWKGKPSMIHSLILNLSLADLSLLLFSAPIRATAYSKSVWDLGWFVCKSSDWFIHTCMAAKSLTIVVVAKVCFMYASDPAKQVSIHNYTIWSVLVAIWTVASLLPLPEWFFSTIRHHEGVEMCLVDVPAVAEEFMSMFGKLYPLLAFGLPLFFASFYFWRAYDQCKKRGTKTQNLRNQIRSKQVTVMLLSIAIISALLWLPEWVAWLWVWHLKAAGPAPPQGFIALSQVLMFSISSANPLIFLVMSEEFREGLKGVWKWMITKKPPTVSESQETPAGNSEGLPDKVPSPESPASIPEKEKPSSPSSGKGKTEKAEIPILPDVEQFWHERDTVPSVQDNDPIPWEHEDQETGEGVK

| SMILES | activation |
| --- | --- |
| COc1cccc(N(C(=O)c2csnn2)C(C(=O)NC(C)(C)C)c2ccc(F)cc2)c1 (centres undefined) | 0.396% (inactive) |
| O=C1CC(c2nc3ccccc3n2CC(O)COc2ccccc2)CN1c1ccccc1 (centres undefined) | 1.94% (inactive) |
| CCc1ccc(NC(=O)CCS(=O)(=O)c2cc3c(cc2Cl)NC(=O)CO3)cc1 | 0.977% (inactive) |
| O=C(CCS(=O)(=O)c1cccc2nsnc12)N1CCCCCC1 | -0.702% (inactive) |
| Cc1cc(C)c2c(=O)[nH]c(SCC(=O)c3ccc(F)cc3)nc2n1 | 3.2% (inactive) |
| Cc1nn(C)c(C)c1-c1nc(Nc2ccc(Oc3ccccc3)cc2)c2ncn(-c3ccsc3)c2n1 | 0.158% (inactive) |
| Cc1ccc(-c2nnc(N3CCOCC3)c3ccccc23)cc1S(=O)(=O)N1CCN(C)CC1 | 5.54% (active) |
| CCN(CC)S(=O)(=O)c1ccc(N2CCCC2)c(C(=O)O)c1 | 1.07% (inactive) |
| COc1ccc(C2(C)NC(=O)N(CC(=O)Nc3ccc4ccccc4c3)C2=O)cc1 (centres undefined) | 5.16% (active) |
| Cc1nn(-c2ccccc2)c(C)c1/C=N/n1c(=S)[nH]nc(C)c1=O | -0.643% (inactive) |
| CCCOc1ccc(C2CC(=O)NC3=C2C(=O)CC(C)(C)C3)cc1 (centres undefined) | 0.129% (inactive) |
| O=C(N/N=C/c1ccccc1O)c1cc(-c2ccc(Cl)cc2)n[nH]1 | -0.397% (inactive) |
| COC(=O)CN1C=C(C(=O)OC)C(c2ccc(OC)c(O)c2)C(C(=O)OC)=C1 | 6.57% (active) |
| COCCCNC(=O)c1nnc(-c2ccccc2)o1 | -0.472% (inactive) |
| Cc1ccc2oc(-c3cccc(NC(=O)c4ccc(F)cc4)c3)nc2c1 | 0.17% (inactive) |
| OCCC1CN(Cc2ccc3cc(F)ccc3n2)CCN1C1CCCC1 (centres undefined) | 9.5% (active) |
| COc1ccc(C(=O)COC(=O)C(Cc2ccccc2)NC(=O)c2ccco2)cc1 (centres undefined) | 6.4% (active) |
| CC(C)[C@H](O)C(=O)N1CCC(C(=O)Nc2ccc3[nH]ncc3c2)CC1 | -0.359% (inactive) |
| NC(=O)c1ccnc(N2CCc3ccccc3C2)c1 | 0.149% (inactive) |
| N#Cc1ccc(C(=O)OCC(=O)Nc2ccc3[nH]c(=O)[nH]c3c2)cc1 | 0.615% (inactive) |

| SMILES | activation |
| --- | --- |
| COc1cc2nc(-c3ccc(N4CCOCC4)nc3)nc(Nc3ccc(NC(C)=O)cc3)c2cc1OC | 0.834% (inactive) |
| CN1CC(=O)N2CCN(C(=O)OCc3ccccc3)C[C@@H]2C1=O | 5.14% (active) |
| COc1ccc(/C=N/NC(=O)CN(C)C(=O)c2ccccc2)cc1 | -1.44% (inactive) |
| Cc1nn2c(N3CCNCC3)c3c(nc2c1-c1ccccc1)CCC3 | -1.05% (inactive) |
| O=C(c1ccc(N2CCC(NCc3cccc(F)c3F)CC2)cc1)N1CCCC(CO)C1 (centres undefined) | 0.257% (inactive) |
| Nc1ncnc(Oc2ccccc2Cl)c1[N+](=O)[O-] | 1.64% (inactive) |
| CCc1nnc2n1N(C(C)=O)C(c1ccc3c(c1)CCCC3)=C(C(C)=O)S2 | 8.6% (active) |
| COc1cccc(/C=N/NC(=O)CC23CC4CC(CC(C4)C2)C3)c1O | 0.719% (inactive) |
| COc1ccccc1C(=O)N1CCN2C(=O)CN(C)C(=O)[C@H]2C1 | 1.54% (inactive) |
| O=C(O)CNC(=O)/C=C\c1ccc(Cl)cc1 | 0.187% (inactive) |
| Cc1cc(Br)ccc1OCC(=O)N1CCN(C=O)CC1 | -1.7% (inactive) |
| O=C(Nc1ccc2oc(-c3ccccc3F)nc2c1)c1cc(I)ccc1Cl | -1.58% (inactive) |
| Cc1ccc(N2C(=O)CC(N3CCC(Cc4ccccc4)CC3)C2=O)cc1Cl (centres undefined) | -0.328% (inactive) |
| Cc1ccc(CNC(=O)CSc2nc3ccccc3c(=O)n2CC2CCC(C(=O)NCc3ccco3)CC2)cc1 (centres undefined) | -0.182% (inactive) |
| Cc1nc2nc(SCc3ccc([N+](=O)[O-])cc3)nn2c(C)c1Cc1c(F)cccc1Cl | 5.69% (active) |
| CCCCSc1nc2sc3c(c2c(=O)n1-c1ccc(OC)cc1)CCCC3 | 0.438% (inactive) |
| COc1ccc(CCNC(=O)Cn2cnc3sc4c(c3c2=O)CCC4)cc1OC | 0.328% (inactive) |
| COc1ccc(-c2cc(C(=O)Nc3cc(Cl)ccc3O)no2)cc1OC | 0.999% (inactive) |
| CC(=O)c1cccc(-c2cc(C(=O)Nc3ccc(N4CCOCC4)cc3)ccn2)c1 | 1.66% (inactive) |
